# Measured values as given in PubChem BioAssay AID1508600 (Functional Genomics Laboratory (NCATS/FGL), 2020).
# About 3,700 (7%) of roughly 53,000 sequences were called active. This is one part of a sample in which actives are shown more often than they occur.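 The calls were made as follows: active = gene knockdowns whose robust z-score for IL-1 alpha signal is at least 2 or at most -2, so actives lie on both sides; inactive = the rest.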
# Assay: Components of the Cytosolic LPS Sensing Pathway: Gene Identification via Genome-wide siRNA Screen;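 also: robust z of the log signal after scaling to non-targeting control siRNA wells of the plate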
# Conditions: RAW264.7 macrophages, IL-1a HTRF, actives lie on both sides, screened at 100 nM (by protocol), cells primed 5 h with Pam3CSK4 first
# Method in brief: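 Read-out: IL-1a HTRF on supernatant, divided by plate negative-control median ×100, log-transformed and converted to robust z-score. Cells were RAW264.7 given 100 nM siRNA, Pam3CSK4-primed 5 hours, then LipidA-transfected 24 hour.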
row,Sequence,z-score
1,GCUCCUUGCUUGAUUCUACTT against BC107364,0.649 (inactive)
2,GGCCAAGACCUCAGAGAUUTT against Apoa2,-1.39 (inactive)
3,GCAUACAAAUGCACAUUGATT against Lsg1,2.69 (active)
4,GGAAUGGUCCCUCCAAUGATT against Prpf40b,2.38 (active)
5,GCAUCACGUAUGUGAUUUGTT against Dmrtc1a,-0.569 (inactive)
6,GGCGUAUACCGGGAAUCCUTT against Ndrg1,-0.505 (inactive)
7,GGAAUGUAACUGAAAGACUTT against Myo1c,0.486 (inactive)
8,CCGAUGAUCAGAGAAACAGTT against Prkar2b,-1.25 (inactive)
9,GCUUCGAAGCAACAUCCGATT against Rims3,-0.00729 (inactive)
10,GGGCUGUGAUAUGCAACUCTT against Teddm2,-0.988 (inactive)
11,GGCCUUCACUGGUUAAAAUTT against Ankrd6,0.0966 (inactive)
12,AAAAAUGUCGGAUUCCCAATT against Adgrf3,-0.121 (inactive)
13,CCCACAGAACCACACAUUCTT against H2-DMa,3.11 (active)
14,GCUACAGGGAAAAAGUUCCTT against Olfr994,0.383 (inactive)
15,GCUGUCUCAAUCACCCUAATT against Olfr1427,-1.23 (inactive)
16,GGGUGACCUAAUCCAGUGUTT against Neurog3,2.5 (active)
17,CCACGGAGACAACUUAGUATT against Scfd2,0.568 (inactive)
18,CCUCGUGUUACUUUUACCCTT against Olfr13,-1.51 (inactive)
19,CCACUAAUCUUCUUCUACATT against Olfr1311,-2.08 (active)
20,GGCUGACACAAGAUGGCUGTT against Ebpl,2.41 (active)
21,GCCUAAGGGAGACUCUUUGTT against Ano7,-2.02 (active)
22,CGAGGGAUAAGAGUCUACGTT against Ubxn11,1.45 (inactive)

row,Sequence,z-score
1,CCGUUGGAGGUAAUUAGGATT against Dot1l,0.463 (inactive)
2,CCUUCCAACUCUUCUCCUCTT against H2-T3,0.915 (inactive)
3,CCAACCUCCCAUUCUGAAUTT against Ttc22,1.71 (inactive)
4,GGACCAAGUAUCAUGAUGUTT against Zfp369,0.222 (inactive)
5,GGAAAAGUCCCGUAUGGAGTT against Gcc1,-3.14 (active)
6,GGCUCUGGCUAAGUACUUGTT against Cenpb,-0.943 (inactive)
7,CGCAGACAGAGACAACCUGTT against Casp6,-0.73 (inactive)
8,GGACCCAUUGGUCAUCAUATT against Tent5b,0.18 (inactive)
9,GGACAUCCAUCAGUACAGGTT against Hras,0.812 (inactive)
10,GGACGUGAAGUGAAGUCAUTT against 1810009N02Rik,-0.626 (inactive)
11,GGAAACUGGUGCUACAUUATT against Usp10,0.747 (inactive)
12,CGGGUAAUAUUCUUUUCAATT against Rex2,1.76 (inactive)
13,GGUCAUUGAAAACUGUGCGTT against Sardh,-1.04 (inactive)
14,GGUUCUUCAGGCCACUGAUTT against Dnaaf2,0.982 (inactive)
15,GAGAUAAGAUGGGAAAAAATT against Ssbp2,-0.338 (inactive)
16,GCCUUAUCCUGAGAAUGGCTT against Lrrc47,-0.61 (inactive)
17,GGAAAGACCUCUUGAUAGGTT against Tbkbp1,0.113 (inactive)
18,GUCUAUCUUCAGCACAAACTT against Klrc3,2.12 (active)
19,GGAAAUACAGAACACAAGCTT against Plekhm3,2.04 (active)
20,GCUGAGUUGACUCCUACUGTT against Mcpt1,-2.23 (active)
21,CCCUCUUGAAAUUAGUGUGTT against Dusp14,0.405 (inactive)
22,CCAUCAUGAACACUCAACATT against Olfr462,-2.59 (active)

row,Sequence,z-score
1,GCGGAUGAUCAAGAAUCGATT against Atf6b,-0.421 (inactive)
2,CCAAAACUUUCCACUCUAATT against Ttc32,0.175 (inactive)
3,GGUCUGUAUGAAGACAUUATT against Pdss1,-1.16 (inactive)
4,GGCUUCAGCUAUUGGGCAATT against Vsig1,2.19 (active)
5,GGAUCCUCGGGAGUACAUGTT against Crybg3,0.287 (inactive)
6,GGUAGCUAUUAAAGAAUCCTT against AW209491,1.12 (inactive)
7,GCAUCGACAACCUCUCUAGTT against Hba-x,3.15 (active)
8,CCAAAACAUUAACCUGAAGTT against Pla2g6,-2.34 (active)
9,CGCUCUCUCUACAAAGGAUTT against A230052G05Rik,0.984 (inactive)
10,GGCACCUUGGAGUUACAUATT against Pcdha10,-0.24 (inactive)
11,GGAAAAUGUUUUACCAAUGTT against Rspry1,-0.102 (inactive)
12,CGGCCUAACAGCCAGACUUTT against 1700013G24Rik,0.9 (inactive)
13,GGAGAAAAGCUGUAUACACTT against Tmem177,1.22 (inactive)
14,GCAAGUAGAAACCCUUAAUTT against Scara5,-0.0354 (inactive)
15,CUCUGUACUUGGGCAGGAATT against Cyp2c65,2.9 (active)
16,GGAACAUGACAUUUUUGUCTT against Smdt1,-0.561 (inactive)
17,CGACAAGAAGACUUCGAAUTT against Mnt,-1.28 (inactive)
18,GGAGCAGGUUACCAGAAAATT against E130114P18Rik,0.301 (inactive)
19,GGAAAAAACGCACCAGCAUTT against Pou2f1,0.0271 (inactive)
20,GGGAGCCAUUUUUACAGACTT against Ffar4,0.405 (inactive)
21,GGAUCCUAAUGAGGACAUUTT against Jchain,2.75 (active)
22,GGAGGGACAUGGAGAUUACTT against Ptpn18,3.15 (active)

row,Sequence,z-score
1,CGACCAGUCACAAUGGUUATT against Edil3,1.43 (inactive)
2,GCCUUUUGUACUAAGGUCCTT against Zfp715,1.65 (inactive)
3,CCAUAUUUGAAGAAGUCCATT against Espl1,-0.325 (inactive)
4,GGGUUACUUUAGCUAUUUCTT against Rbm14,-1.11 (inactive)
5,GGUGGCAGUCACCAUUCUUTT against Il17rd,-0.364 (inactive)
6,GGGAUUCCACGGAUACUGUTT against Rnase13,-0.858 (inactive)
7,CCUCUUGAGGUCUCGUCAATT against Fam221b,-0.0968 (inactive)
8,GCCUGCUUUGGAAAAAUCATT against Akr1c12,0.209 (inactive)
9,GGGCAACUAUUGAUGAGGUTT against Acap3,-0.138 (inactive)
10,CCUGUAGAUUCAAUUAGAGTT against Vkorc1l1,-0.206 (inactive)
11,GCCGAGCUCAAUGUGGGUATT against Bsn,1.11 (inactive)
12,CGGGAUAGCUGUCCUGUUATT against Mrps14,0.127 (inactive)
13,GGAAGCAAGGAAAAUCAUGTT against Lpo,-0.289 (inactive)
14,GGGAAAGAUAAGCUCAAGGTT against Sh2d2a,1.32 (inactive)
15,GCUAGAUGCUAUGAAGCGATT against Ap3b1,-0.406 (inactive)
16,GGUACAUUUUAUACUGGAGTT against Zfp277,0.163 (inactive)
17,GCAUGAACUUACCCUAUUATT against Vmn1r197,-1.25 (inactive)
18,CCUUGCCAUAAGUGAUUUATT against Npffr2,0.876 (inactive)
19,GGAAUGUCACUUUGACUCUTT against Arxes1,-0.533 (inactive)
20,GCAUCGUGCAGAAUUUUGCTT against Ephb1,-1.04 (inactive)
21,GGACCUCCUCCCAAAGAUATT against Snrpb,-2.83 (active)
22,GGACCAUCCCUGCUUAAUGTT against Brat1,-2.09 (active)

row,Sequence,z-score
1,GGAACUGCUCGACAAAGCUTT against Primpol,-2.53 (active)
2,CCCACCUUCCGACUUGAAUTT against Col12a1,-1.12 (inactive)
3,UCUGCUCAACAUCGUCAAUTT against Sstr3,0.719 (inactive)
4,GGGAGCGGAGCAAACAUAATT against Olfr1370,0.675 (inactive)
5,GGGUUUGGUCUCAUAUAAATT against Samd7,-0.618 (inactive)
6,CCUGAUACCCAAAGACUCATT against Dnaic1,-1.38 (inactive)
7,GACGAAUAUCAUCUCACACTT against Olfr875,0.901 (inactive)
8,GGAAGAGCUUUCUGGAAAUTT against Ndrg2,0.226 (inactive)
9,GCUUAUGUCGAAUGAUAGCTT against Id2,-4.22 (active)
10,GCACAGAGGAUGUACGUUATT against Cstad,-0.665 (inactive)
11,CCCAAGCAACCCUUAUCAATT against Mcee,-0.315 (inactive)
12,GCUGCUGGAUGCAACCAAATT against Slc16a3,-0.379 (inactive)
13,GGAACAUUUGAAGUGCAAATT against Ilf2,-0.45 (inactive)
14,CGCUACGUCCAGUAUCACCTT against Tmem192,-0.471 (inactive)
15,GCGUAGCUGUAGUGAACCATT against Erh,1.78 (inactive)
16,GGGUAACACCUCAAGUUCATT against Rhag,2.33 (active)
17,GGAGAUUUACUCACAGUUCTT against Kcnip4,1.26 (inactive)
18,GCCCAUCACAAAUAAACAATT against B230340J04Rik,-1.17 (inactive)
19,GGUAAGUUAAAUGAUGACATT against Ccdc148,-0.896 (inactive)
20,GGAUUUGACCGGCUAAUACTT against Snrnp40,-0.776 (inactive)
